Test results reported in PubChem BioAssay (NCI).
Compounds without any hit were thinned out: in the full panel of roughly 83,000, 20% have a hit.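 96-well plates, one dose, 48 hours. Percent growth reported; active if below 10.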 Unmarked numbers belong to inactive results. Active and inactive are the calls of the source.

What was measured:
Assay in all cases: NCI-60 one-dose screen, 48 h (100 = growth as untreated, 0 = no growth, -100 = all killed)
Details in all cases: 10 µM unless noted
[1] = tested on: DU-145 prostate
[2] = tested on: K-562 leukemia
[3] = tested on: MALME-3M melanoma
[4] = tested on: MDA-MB-231 breast
[5] = tested on: RXF 393 renal
[6] = tested on: SF-268 CNS
[7] = tested on: SF-295 CNS
[8] = tested on: SF-539 CNS
[9] = tested on: UACC-257 melanoma
[10] = tested on: M14 melanoma
[11] = tested on: HCT-15 colon
[12] = tested on: HT29 colon
[13] = tested on: SNB-75 CNS
[14] = tested on: SNB-19 CNS
[15] = tested on: U251 CNS
[16] = tested on: PC-3 prostate
[17] = tested on: SK-MEL-5 melanoma
[18] = tested on: UACC-62 melanoma
[19] = tested on: LOX IMVI melanoma
[20] = tested on: SK-MEL-28 melanoma

SMILES	growth [1]	growth [2]	growth [3]	growth [4]	growth [5]	growth [6]	growth [7]	growth [8]	growth [9]	growth [10]	growth [11]	growth [12]	growth [13]	growth [14]	growth [15]	growth [16]	growth [17]	growth [18]	growth [19]	growth [20]
Cc1cc(N2CCCC2)nc(NCc2cc(Nc3ccnc4cc(Cl)ccc34)ccc2F)n1	-65.9% (active)	-31.9% (active)	-66.9% (active)	-69.8% (active)	-64.9% (active)	-56.2% (active)	-87.5% (active)	-70.4% (active)	-64% (active)	-80.3% (active)	-74.3% (active)	-41.6% (active)	-90.7% (active)	1.18% (active)	-89.7% (active)	-38.8% (active)	-98.6% (active)	-77.8% (active)	-92.9% (active)	-71.4% (active)
COc1cc(C2NC(=O)c3ccccc3N2)ccc1OCCCCCOc1c(OC)cc(C2=NOC(c3cc(OC)c(OC)c(OC)c3)C2)cc1OC (stereo not given)	118%	59.7%	53.9%	82.5%	104%	67.4%	24.9%	83.2%	44%	84.3%	73%	94.2%	101%	80.2%	84.2%	36.8%	-2.4% (active)	53.3%	61%	69.4%
COc1ccc2oc3c(C)c4c(c(C)c3c2c1)C(=O)N(Cc1ccccc1)C4=O	97.1%	92.3%	92.5%	90.3%	99%	87.8%	101%	89.7%	105%	92.9%	101%	96.1%	85.9%	95.1%	83.5%	85.5%	99.6%	92.5%	94%	103%
CC1(C)CC(=O)C2=C(C1)N(c1ccc(OC(F)(F)F)cc1)C(N)=C(C#N)C2c1ccc(Cl)cc1 (stereo not given)	91.3%	86.5%	85%	80.8%	66.7%	74.3%	81.6%	82.2%	84.1%	93.7%	97.1%	87.2%	52.6%	57.4%	56.2%	76.8%	93.8%	85.5%	86%	96.2%
O=C(COc1ccc(/C=C2\Oc3ccccc3C2=O)cc1)Nc1nc2c(s1)CCCC2	-79.7% (active)	20.9%	22.6%	22.2%	-5.41% (active)	-9.96% (active)	101%	-95.7% (active)	104%	98.3%	89.7%	30.2%	-76.6% (active)	83%	-44.4% (active)	12.3%	103%	75.6%	-57.3% (active)	117%
COc1cc(/C=C/C(=O)N2CCN(C(=O)c3cc(OC)c(OC)c(OC)c3)CC2)ccc1OCCCN1C(=O)c2cccc3cccc(c23)C1=O	79.1%	78.7%	125%	101%	74.2%	90.6%	71.9%	99.9%	101%	99.3%	72%	91.8%	93.1%	99.5%	83.4%	25.5%	75.5%	64.3%	68.8%	81.9%
Cc1c2c(c(C)c3c1oc1cc(O)ccc13)C(=O)N(CCN1CCCCC1)C2=O	68.4%	3.97% (active)	100%	83%	87.1%	73.4%	102%	91.6%	110%	91.7%	95.4%	61.3%	87.3%	88.9%	86.4%	83.8%	96%	99.2%	95.4%	106%
Cc1ccc(Cl)c(NS(=O)(=O)c2ccc(-c3cnc(C4CC4)o3)cc2)c1	21.6%	8.53% (active)	62.4%	32.5%	9.98% (active)	56.2%	16.1%	-8.06% (active)	67.8%	2.07% (active)	16.9%	3.93% (active)	-10.1% (active)	18.9%	24.1%	31.1%	26.4%	26.5%	33%	53.7%
Cc1cccc(NC(=O)CSc2nc3ccccc3[nH]2)c1	107%	102%	105%	88.5%	99%	95.2%	105%	98.1%	111%	107%	104%	122%	84.2%	94.9%	101%	91%	103%	85.1%	96.8%	101%
Cc1ccc(C2SCC(=O)N2Cc2ccccc2)cc1 (stereo not given)	118%	110%	93.3%	98.3%	114%	115%	95%	109%	97.7%	104%	100%	96.9%	95.1%	98.9%	97.6%	92.1%	105%	91.7%	97.9%	106%
COc1ccc(C2=Nc3c(N)ncnc3NC(c3ccc4c(c3)OCO4)C2)cc1 (stereo not given)	97.1%	113%	105%	73.9%	66%	89.6%	118%	90.3%	116%	73.8%	94.8%	93.2%	66.2%	85%	94.3%	77.2%	88.2%	80.6%	94%	101%
COc1ccc(N=C(c2ccccc2)C2C(=O)c3ccccc3C2=O)cc1	99.8%	75.4%	103%	103%	72.1%	97.7%	67.2%	72.3%	93.8%	92%	67%	79.5%	76.3%	89.5%	81.8%	32.3%	71.4%	63%	75.4%	74.1%
Cn1c2c(c3ccc(Cl)c(Cl)c31)C(C#N)C1(CCNCC1)NC2=O (stereo not given)	69.1%	26.1%	58.1%	42.2%	25.9%	48.6%	58.3%	56.8%	39.9%	16.1%	47.2%	9.42% (active)	22.2%	57.2%	47.7%	20.5%	59.6%	-46.5% (active)	14.2%	-81.4% (active)
CCc1ccccc1NC(=O)/C(C#N)=C/c1ccc(OC)cc1	100%	99.5%	104%	105%	126%	93.8%	91.9%	108%	108%	99.1%	101%	100%	99.3%	111%	106%	81.1%	96.3%	81.6%	102%	92.9%
O=C1Nc2ccc(F)cc2C12Nc1cc(Cl)ccc1S2 (stereo not given)	101%	48.6%	88.6%	88.1%	110%	100%	89.8%	93.8%	109%	90.9%	82.3%	103%	70.9%	92.1%	94.6%	57.3%	83.4%	75.4%	85.6%	118%
Cc1occc1-c1n[nH]c(=S)n1N1C(=O)CSC1=S	108%	103%	98%	101%	112%	97%	101%	98.5%	109%	102%	101%	105%	80.9%	97%	100%	97.2%	101%	91.4%	94.1%	106%
